Laboratory results taken from PubChem BioAssay (NCI).
Compounds without any hit were thinned out: in the full panel of roughly 79,000, 15% have a hit. Activity calls are given as the source filed them. No stated cut-off is given here; in the data, active means growth inhibition above about 70%; inactive means the rest. *1 amine or outer side, *2 acyl side, *3 side chain or, on linkers, in order; H or OH if unused. Where a SMILES comes first, the peptide text is derived from it. Bridges are numbered along the chain shown (N, C = ends). Roman numbers before positions name the chains, in order. [ ]: non-standard residue; d: D form. Actinocin(9to1) = Cc1c2oc3c(C)ccc(C(=O)[*:1])c3nc-2c(C(=O)[*:2])c(N)c1=O; NMeT = CN[CH](C(=O)O)[CH](C)O; Sar = CNCC(=O)O

Tests used:
[1] = NCI Yeast Anticancer Drug Screen. Data for the rad50 strain (AID 155);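 further: 0% = growth of vehicle-only cultures of the same strain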; conditions: S. cerevisiae rad50 strain growth inhibition; at 50.0 µM; hits give high values
In short: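 Compounds were tested on a yeast strain with an engineered DNA damage repair alteration; the reported value is growth inhibition normalised to vehicle treatment.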

[2] = NCI Yeast Anticancer Drug Screen. Data for the mec2-1 strain (AID 157); conditions: S. cerevisiae mec2-1 strain, at 50.0 µM, hits give high values
In short: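 Compounds were applied to mec2-1 yeast cells. Their growth was then compared with that of vehicle-treated cultures to give growth inhibition.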

[3] = NCI Yeast Anticancer Drug Screen. Data for the sgs1 mgt1 strain (AID 161);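 further: 0% = growth of cultures given vehicle only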; conditions: S. cerevisiae sgs1 mgt1 strain, at 50.0 µM, hits give high values
In short: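 This yeast growth screen uses a strain with defined DNA-repair lesions; compound-treated growth is compared with vehicle-treated growth.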

[4] = NCI Yeast Anticancer Drug Screen. Data for the cln2 rad14 strain (AID 165);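 further: 0% = growth equal to vehicle treated cultures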; conditions: S. cerevisiae cln2 rad14 strain, at 50.0 µM, hits give high values
In short: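 Strain: cln2 rad14 yeast, altered in cell cycle control and DNA damage repair. Read-out: growth inhibition vs vehicle.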

[5] = NCI Yeast Anticancer Drug Screen. Data for the bub3 strain (AID 167); conditions: S. cerevisiae bub3 mutant strain, at 50.0 µM, hits give high values
In short: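 Growth of a checkpoint-deficient yeast mutant is measured after compound exposure. Values represent inhibition relative to vehicle.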

[6] = NCI Yeast Anticancer Drug Screen. Data for the mlh1 rad18 strain (AID 175); conditions: S. cerevisiae mlh1 rad18 strain growth inhibition; at 50.0 µM; hits give high values
In short: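 A repair-deficient yeast strain is exposed to test compound, and growth is scored relative to vehicle-treated controls.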

Measured: growth inhibition

N#Cc1nc(-c2ccccc2)c(-c2ccccc2)nc1C#N
inactive: [1] 3.15% | [2] 9.8% | [3] 0.6% | [4] -7.05% | [5] 13.9% | [6] -0.6%

O=c1oc2ccc(Br)cc2cc1CCS
inactive: [1] 9.9% | [2] 21.2% | [3] -4.7% | [4] 10.8% | [5] 9.55% | [6] -9.35%

Cc1cccc(Nc2c(C(=O)O)cnc3cc4c(cc23)OCO4)c1
inactive: [1] -3.4% | [2] -4.85% | [3] 3.45% | [4] -49.8% | [5] -5.85% | [6] -6.1%

C/C(CC(N)=O)=C1\C(=O)NN(c2ccccc2)C1=O
inactive: [1] 23.1% | [2] 26.4% | [3] 48.2% | [4] 7.3% | [5] 40% | [6] 36.4%

CC(C)NC(=O)OCc1c(COC(=O)NC(C)C)c2cccn2c2c1cnn2-c1ccccc1
inactive: [1] -0.9% | [2] 0.6% | [3] -11.2% | [4] -3.7% | [5] 0.15% | [6] 18.3%

NNC(=O)c1cccc(C(=O)NN)n1
inactive: [1] 6.25% | [2] 4.9% | [3] 8.55% | [4] 5.85% | [5] 31.1% | [6] 15.1%

COC(=O)C(Cc1c[nH]c2ccccc12)NP(=O)(O)OCC1OC(n2cc(Br)c(=O)[nH]c2=O)CC1O (stereo not given)
inactive: [1] -34.8% | [2] -15.4% | [3] -9.25% | [4] -12% | [5] -16.3% | [6] -10.1%

CC1=CN2C(c3ccc(Cl)cc3)=NON(c3ccc(C)cn3)C2C=C1 (stereo not given)
inactive: [1] -21.6% | [2] -4.75% | [3] 0.65% | [4] -50.8% | [5] 5.25% | [6] 8.35%

CC1(C)CS(=O)(=O)C(=O)N1CCC(=O)O
inactive: [1] 9.8% | [2] 15.4% | [3] 7.8% | [4] 3.85% | [5] 6.45% | [6] 24.9%

O=c1[nH]c(=O)c2nccnc2[nH]1
inactive: [1] 9.1% | [2] -0.6% | [3] -10.7% | [4] 0.75% | [5] 5% | [6] 5.1%

NC(=O)c1ccccc1OCC(=O)O
inactive: [1] 6.65% | [2] -1.2% | [3] 4.2% | [4] 15.8% | [5] -6.45% | [6] 19.1%

O=C(Oc1c(Cl)cc(Cl)cc1Cl)c1ccc([N+](=O)[O-])cc1
inactive: [1] 9.2% | [2] 10.8% | [3] 5.45% | [4] -8.65% | [5] -9.45% | [6] -1.15%

CSCCNC(=O)CS(=O)(=O)c1ccc(N)cc1
inactive: [1] -10.3% | [2] -25.9% | [3] -7.65% | [4] -13.2% | [5] -2.35% | [6] -14.9%

O=C(O)CCSCCCCCCCCCCCCSCCC(=O)O
inactive: [1] 16.5% | [2] 18.9% | [3] 18.4% | [4] 18.8% | [5] -3.65% | [6] 25.8%

Cc1nc(N)nc(N)c1N1CCN(c2ccc(C(=O)NC(C(=O)O)C(=O)O)cc2)CC1
inactive: [1] -4.8% | [2] -15.6% | [3] -25.8% | [4] 4.55% | [5] -38.2% | [6] -37.8%

COc1cccc(C(=O)NCCNCCNC(=O)c2cccc(OC)c2OC)c1OC
inactive: [1] -0.8% | [2] 0.7% | [3] -3.95% | [4] -6.6% | [5] -1.75% | [6] -2.35%

O=C1c2ccccc2C(=O)N1CC(O)COCc1ccccc1 (stereo not given)
inactive: [1] -17.8% | [2] -25.8% | [3] -31.7% | [4] -15.9% | [5] 25.6% | [6] -6.55%

C/C=C/C1OCCC(C)O1 (stereo not given)
inactive: [1] 41.3% | [2] -12% | [3] 9.1% | [4] 21.1% | [5] 4.95% | [6] 11%

O=C(O)c1c2ccccc2nc2c1sc1ccccc12
inactive: [1] -17.9% | [2] -8% | [3] -3.05% | [4] -63.6% | [5] -1.45% | [6] -7.85%

CCOC(=O)c1[nH]n(-c2ccccc2)c(=O)c1/C=N/C(=S)Nc1ccccc1
inactive: [1] -22.3% | [2] -10.6% | [3] -16.6% | [4] -11.8% | [5] -21.3% | [6] -7.85%

O=C1c2c(F)c(F)c(F)c(F)c2SC2=Nc3cccc4cccc(c34)N12
inactive: [1] -17.5% | [2] -3.8% | [3] -37.3% | [4] -14.5% | [5] -4.25% | [6] -37.8%

Cc1c2oc3c(C)ccc(C(=O)NC4C(=O)NC(C(C)C)C(=O)N5CCCC5C(=O)N(C)CC(=O)N(C)C(C(C)O)C(=O)OC4C)c3nc-2c(C(=O)NC2C(=O)NC(C(C)C)C(=O)N3CCCC3C(=O)N(C)CC(=O)N(C)C(C(C)O)C(=O)OC2C)c(N)c1=O (stereo not given) (I: TVP[Sar][NMeT] / II: TVP[Sar][NMeT]; ester I:1-I:C, II:1-II:C; linker I:N-II:N via Actinocin(9to1); configuration not given here)
inactive: [1] 19.4% | [2] -21% | [3] -3.3% | [4] 31.3% | [5] -5.3% | [6] -52.5%

COc1ccc2nc(C)c3c(c2c1)C(=O)N(CCC[N+]1([O-])CC[N+]([O-])(CCCN2C(=O)c4c(c5cc(OC)ccc5[n+]([O-])c4C)C2=O)CC1)C3=O (stereo not given)
inactive: [1] -0.2% | [2] -7.8% | [3] -5.65% | [4] -35.7% | [5] 2.3% | [6] 26.1%

Cc1cc(NCCN(C(C)C)C(C)C)nc(Nc2nc3cc(Cl)c(Cl)cc3[nH]2)n1
active: [1] 75.8% | [3] 77.8%
inactive: [2] 39.2% | [4] 11.7% | [5] 23.1% | [6] 55.6%

NCCCCCC(CCN)SCC1OC(n2cnc3c(N)ncnc32)C(O)C1O (stereo not given)
inactive: [1] 17.6% | [2] -2.45% | [3] -5.1% | [4] -7.45% | [5] -0.95% | [6] 25.9%

O=C(NCc1ccc([N+](=O)[O-])cc1)c1ccccc1
inactive: [1] 4.15% | [2] 4.45% | [3] -6.4% | [4] 10.1% | [5] 0.85% | [6] 6.7%

CCN(CC)CCNc1ccccc1
inactive: [1] -0.45% | [2] -13% | [3] -8.55% | [4] -48.4% | [5] -4.9% | [6] 14.7%

NNC(=O)c1n[nH]n(N)c1=S
inactive: [1] 22.6% | [2] 25.1% | [3] 10.9% | [4] -8.65% | [5] -8.65% | [6] 24.2%

Cc1cc(S(N)(=O)=O)c(SCc2nc(N)nc(N(C)C)n2)cc1Cl
inactive: [1] -30.8% | [2] -22.3% | [3] -20.3% | [4] 9.05% | [5] -37.4% | [6] 7.8%

C/C(CCc1ccccc1Br)=N/NC(N)=O
inactive: [1] -11.1% | [2] -0.9% | [3] -8.55% | [4] -34.4% | [5] 2.6% | [6] -11.3%

CC(=O)C(C(C)=O)C(c1cccnc1)C(C(C)=O)C(C)=O
inactive: [1] 2.7% | [2] 0.65% | [3] 10% | [4] 0.1% | [5] 25.3% | [6] -10.5%

S=C(/C=C1\SC(=Nc2ccccc2)C(=Nc2ccccc2)N1c1ccccc1)Nc1ccccc1
inactive: [1] 1.25% | [2] -9% | [3] -9.6% | [4] -4.1% | [5] 10.3% | [6] 1.35%

Nc1ccc([N+](=O)[O-])c2ccccc12
inactive: [1] 17.1% | [2] -8.75% | [3] 12.7% | [4] 10.8% | [5] 24.6% | [6] 12.7%

O=C(Nc1ccc([N+](=O)[O-])cc1)OC1CCS(=O)(=O)C1 (stereo not given)
inactive: [1] -0.2% | [2] 6.15% | [3] -3.65% | [4] 13.7% | [5] 8.6% | [6] -1.65%

CCN(CC)CCN(C)c1ccccc1
inactive: [1] 9.85% | [2] 4.35% | [3] -2.05% | [4] -1.05% | [5] -0.1% | [6] 0.3%
